Out of some 3,200 compounds screened, about 300 (9.4%) showed activity. The sample holds actives, similar compounds and a random draw of the others, so the mix is not that of the screen. Unmarked numbers belong to inactive results.
Tested on: A673/TR/shEF
Assay: cell viability (LOESS-normalised, relative to median of negative controls) (log2 ratio); higher = more viable cells (less compound effect), active = hit call of the paper (over 3 MAD below the median)
Settings: treatment time: 72 h
Method in brief: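 For three days, A673/TR/shEF Ewing sarcoma cells in 384-well plates (1,500 per well) were treated with library compounds at two or more concentrations or with DMSO controls, after doxycycline had been added or withheld 24 h beforehand to induce EWS-FLI1 shRNA knockdown. Viability was read by CellTiter-Glo luminescence on an Envision reader. The data were LOESS-corrected per plate, divided by the median of negative controls and log2-transformed.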

[1] = 0.25 µM, library screen: screen1, EWS-FLI1 expression: high (no doxycycline)
[2] = 0.25 µM, library screen: screen1, EWS-FLI1 expression: low (doxycycline-induced shRNA knockdown)
[3] = 2.5 µM, library screen: screen1, EWS-FLI1 expression: high (no doxycycline)
[4] = 2.5 µM, library screen: screen1, EWS-FLI1 expression: low (doxycycline-induced shRNA knockdown)
[5] = 0.25 µM, library screen: screen2, EWS-FLI1 expression: high (no doxycycline)
[6] = 0.25 µM, library screen: screen2, EWS-FLI1 expression: low (doxycycline-induced shRNA knockdown)
[7] = 2.5 µM, library screen: screen2, EWS-FLI1 expression: high (no doxycycline)
[8] = 2.5 µM, library screen: screen2, EWS-FLI1 expression: low (doxycycline-induced shRNA knockdown)
[9] = 0.103 µM, library screen: screen3, EWS-FLI1 expression: high (no doxycycline)
[10] = 0.103 µM, library screen: screen3, EWS-FLI1 expression: low (doxycycline-induced shRNA knockdown)
[11] = 0.308 µM, library screen: screen3, EWS-FLI1 expression: high (no doxycycline)
[12] = 0.308 µM, library screen: screen3, EWS-FLI1 expression: low (doxycycline-induced shRNA knockdown)
[13] = 0.926 µM, library screen: screen3, EWS-FLI1 expression: high (no doxycycline)
[14] = 0.926 µM, library screen: screen3, EWS-FLI1 expression: low (doxycycline-induced shRNA knockdown)
[15] = 2.8 µM, library screen: screen3, EWS-FLI1 expression: high (no doxycycline)
[16] = 2.8 µM, library screen: screen3, EWS-FLI1 expression: low (doxycycline-induced shRNA knockdown)
[17] = 8.3 µM, library screen: screen3, EWS-FLI1 expression: high (no doxycycline)
[18] = 8.3 µM, library screen: screen3, EWS-FLI1 expression: low (doxycycline-induced shRNA knockdown)
[19] = 25 µM, library screen: screen3, EWS-FLI1 expression: high (no doxycycline)
[20] = 25 µM, library screen: screen3, EWS-FLI1 expression: low (doxycycline-induced shRNA knockdown)
[21] = 0.025 µM, library screen: screen1, EWS-FLI1 expression: high (no doxycycline)
[22] = 0.025 µM, library screen: screen1, EWS-FLI1 expression: low (doxycycline-induced shRNA knockdown)
[23] = 25 µM, library screen: screen1, EWS-FLI1 expression: high (no doxycycline)
[24] = 25 µM, library screen: screen1, EWS-FLI1 expression: low (doxycycline-induced shRNA knockdown)

In the case of Oc1cc(O)cc(/C=C/c2ccccc2)c1, the “cell viability (log2)” value [1] is reported as 0.0674, the “cell viability (log2)” value [2] is reported as 0.00318 and the “cell viability (log2)” value [3] is reported as 0.07. The “cell viability (log2)” value [4] was 0.0614.

In the case of C=C1CC/C=C(/C)CC[C@@H]2[C@@H]1CC2(C)C, the “cell viability (log2)” value [1] is reported as 0.102, the “cell viability (log2)” value [2] is reported as 0.0257 and the “cell viability (log2)” value [3] is reported as 0.165. For the same compound, the “cell viability (log2)” value [4] was 0.118.

CC1(C)CC[C@]2(C(=O)O)[C@H](O)C[C@]3(C)C(=CC[C@@H]4[C@@]5(C)CC[C@H](O)C(C)(C)[C@@H]5CC[C@]43C)[C@@H]2C1 was tested, and the “cell viability (log2)” value [1] was 0.0739, the “cell viability (log2)” value [2] was 0.0342 and the “cell viability (log2)” value [3] was 0.0945. The “cell viability (log2)” value [4] was 0.121.

For CC1(C)C(=O)CCC2(C)C1CC(O)C1(C)C2CCC2(C)C(c3ccoc3)OC(=O)C3OC321 (stereo not given), the “cell viability (log2)” value [1] was 0.0271, the “cell viability (log2)” value [2] was -0.0613 and the “cell viability (log2)” value [3] was 0.1. For the same compound, the “cell viability (log2)” value [4] was -0.017.

With NC(N)=NCCSSCCN=C(N)N the “cell viability (log2)” value [5] was 0.208, the “cell viability (log2)” value [6] was 0.0937 and the “cell viability (log2)” value [7] was 0.0577. The “cell viability (log2)” value [8] was 0.063.

With O=c1cccc2ccc(O)c(O)c2c1O the “cell viability (log2)” value [1] was 0.0319, the “cell viability (log2)” value [2] was -0.0442 and the “cell viability (log2)” value [3] was 0.142. For the same compound, the “cell viability (log2)” value [4] was -0.0155.

With COc1cc(O)cc(OC)c1OC the “cell viability (log2)” value [1] was 0.0343, the “cell viability (log2)” value [2] was 0.0156 and the “cell viability (log2)” value [3] was 0.173. For the same compound, the “cell viability (log2)” value [4] was 0.0956.

For COc1ccc(CN2CCN(Cc3cc(OC)c(OC)c(OC)c3)CC2)cc1, the “cell viability (log2)” value [1] was 0.174, the “cell viability (log2)” value [2] was 0.0733 and the “cell viability (log2)” value [3] was 0.142. For the same compound, the “cell viability (log2)” value [4] was -0.0868.

In the case of COc1cc(Cc2cnc(N)nc2N)cc(OC)c1OC, the “cell viability (log2)” value [1] is reported as 0.149, the “cell viability (log2)” value [2] is reported as 0.184 and the “cell viability (log2)” value [5] is reported as -0.215 (active). For the same compound, the “cell viability (log2)” value [6] was -0.0762 (active), the “cell viability (log2)” value [3] was 0.204 and the “cell viability (log2)” value [4] was 0.321. The “cell viability (log2)” value [7] was -1.67 (active) and the “cell viability (log2)” value [8] was -2.59 (active).

With COc1ccc(-c2coc3cc(OC)cc(O)c3c2=O)cc1 the “cell viability (log2)” value [1] was 0.0141, the “cell viability (log2)” value [2] was 0.0676 and the “cell viability (log2)” value [3] was 0.102. For the same compound, the “cell viability (log2)” value [4] was 0.184.

For COc1cc(CN2CCN(Cc3ccco3)CC2)cc(OC)c1, the “cell viability (log2)” value [1] was -0.0146, the “cell viability (log2)” value [2] was 0.0935 and the “cell viability (log2)” value [3] was 0.0118. For the same compound, the “cell viability (log2)” value [4] was 0.0977.

CCCS(=O)(=O)Nc1ccc(F)c(C(=O)c2c[nH]c3ncc(-c4ccc(Cl)cc4)cc23)c1F was tested, and the “cell viability (log2)” value [9] was 0.0151, the “cell viability (log2)” value [10] was 0.0756 and the “cell viability (log2)” value [11] was -0.0936. For the same compound, the “cell viability (log2)” value [12] was 0.103, the “cell viability (log2)” value [13] was -0.131 and the “cell viability (log2)” value [14] was 0.105. For the same compound, the “cell viability (log2)” value [15] was -0.159, the “cell viability (log2)” value [16] was 0.126 and the “cell viability (log2)” value [17] was -0.177. For the same compound, the “cell viability (log2)” value [18] was 0.106, the “cell viability (log2)” value [19] was -0.179 (active) and the “cell viability (log2)” value [20] was 0.0931.

With COc1c(Cl)c(C)c2c(c1Cl)OC(=O)c1c(C)c(Cl)c(O)c(Cl)c1O2 the “cell viability (log2)” value [1] was 0.0361, the “cell viability (log2)” value [2] was 0.0285 and the “cell viability (log2)” value [3] was 0.0998. The “cell viability (log2)” value [4] was 0.0885.

With CN([C@@H](Cc1ccc(OS(=O)(=O)c2cccc3cnccc23)cc1)C(=O)N1CCN(c2ccccc2)CC1)S(=O)(=O)c1cccc2cnccc12 the “cell viability (log2)” value [21] was 0.267, the “cell viability (log2)” value [22] was 0.00847 and the “cell viability (log2)” value [1] was 0.23. For the same compound, the “cell viability (log2)” value [2] was -0.0263, the “cell viability (log2)” value [5] was 0.0748 and the “cell viability (log2)” value [6] was 0.07. For the same compound, the “cell viability (log2)” value [3] was -0.171 (active), the “cell viability (log2)” value [4] was 0.0275 and the “cell viability (log2)” value [7] was 0.166. The “cell viability (log2)” value [8] was -0.012, the “cell viability (log2)” value [23] was -0.315 (active) and the “cell viability (log2)” value [24] was 0.00423.

With CC1CN(S(=O)(=O)c2cccc3cnccc23)CCN1 (stereo not given) the “cell viability (log2)” value [5] was 0.246, the “cell viability (log2)” value [6] was 0.094 and the “cell viability (log2)” value [7] was 0.214. For the same compound, the “cell viability (log2)” value [8] was 0.111.

With COc1ccccc1NC1CC(C)N(C(=O)c2ccc(C)cc2)c2c(C)cccc21 (stereo not given) the “cell viability (log2)” value [1] was 0.107, the “cell viability (log2)” value [2] was 0.0693 and the “cell viability (log2)” value [3] was 0.128. For the same compound, the “cell viability (log2)” value [4] was 0.111.

In the case of Nc1ccc(C(=O)NCC(=O)O)cc1, the “cell viability (log2)” value [1] is reported as 0.0323, the “cell viability (log2)” value [2] is reported as 0.126 and the “cell viability (log2)” value [3] is reported as 0.15. The “cell viability (log2)” value [4] was 0.151.

For CC(C)C[C@H](NC(=O)[C@H](CCC(=O)O)NC(=O)CNC(=O)c1ccc(/C=C/C(=O)O)cc1)C(N)=O, the “cell viability (log2)” value [21] was -0.138 (active), the “cell viability (log2)” value [22] was 0.0951 and the “cell viability (log2)” value [1] was -0.0717. The “cell viability (log2)” value [2] was 0.0592, the “cell viability (log2)” value [3] was -0.0597 and the “cell viability (log2)” value [4] was 0.0308. For the same compound, the “cell viability (log2)” value [23] was -0.00491 and the “cell viability (log2)” value [24] was -0.0971.

CCCN(CCC)C(=O)C(CCC(=O)O)NC(=O)c1ccccc1 (stereo not given) was tested, and the “cell viability (log2)” value [1] was 0.188, the “cell viability (log2)” value [2] was 0.0317 and the “cell viability (log2)” value [5] was 0.129. For the same compound, the “cell viability (log2)” value [6] was 0.0785, the “cell viability (log2)” value [3] was 0.223 and the “cell viability (log2)” value [4] was 0.0771. For the same compound, the “cell viability (log2)” value [7] was 0.121 and the “cell viability (log2)” value [8] was 0.115.

In the case of CC(=O)O[C@@H]1CC2C(C)(C)C(=O)CC[C@]2(C)C2CC[C@]3(C)C(=CC(=O)O[C@H]3c3ccoc3)[C@@]21C (stereo not given in full), the “cell viability (log2)” value [1] is reported as 0.0774, the “cell viability (log2)” value [2] is reported as 0.142 and the “cell viability (log2)” value [3] is reported as 0.182. For the same compound, the “cell viability (log2)” value [4] was 0.164.

CCCCC(=O)N(Cc1ccc(-c2ccccc2-c2nn[nH]n2)cc1)[C@H](C(=O)O)C(C)C was tested, and the “cell viability (log2)” value [9] was 0.0298, the “cell viability (log2)” value [10] was -0.0095 and the “cell viability (log2)” value [11] was 0.124. For the same compound, the “cell viability (log2)” value [12] was 0.0801, the “cell viability (log2)” value [13] was 0.0765 and the “cell viability (log2)” value [14] was 0.054. The “cell viability (log2)” value [15] was 0.0694, the “cell viability (log2)” value [16] was 0.124 and the “cell viability (log2)” value [17] was 0.00201. For the same compound, the “cell viability (log2)” value [18] was 0.078, the “cell viability (log2)” value [19] was 0.137 and the “cell viability (log2)” value [20] was 0.104.

Source: the supplement of paper PMC6089552
